This experiment in a line: small molecules boosting NK-mediated OVCAR3 lysis – imaging, primary NK cells, calcein-AM imaging, primary screen (AID 1508625).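 Also: compound given to NK cells 16 h before adding targets at 1.5 to 1 ratio.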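 As to z-score: more negative robust z means stronger NK killing of tumor cells.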 The following applies: OVCAR3 lysis by primary NK cells, at 5 µM; z-score: measured here: robust Z-score, single-point normalisation.

With `CCN(C(=O)c1cc2cc3ccc(OC)cc3nc2o1)c1cccc(C(F)(F)F)c1`, the corrected activity, negative = more killing is -3.66% and the z-score was -0.898.
`CCOC(=O)Cc1c(C)nc2cc(-c3ccc(C(C)(C)C)cc3)[nH]n2c1=O`: the corrected activity, negative = more killing was -7.93% and the z-score is -2.37.
On the same counts, the results for `CNC(=O)C(C)Oc1cccc(Cl)c1` (configuration not stated) are -2.63% and -1.46.
Take `COc1ccc(-c2ccc3c(N)c(C(=O)NCCc4ccc(Cl)cc4)sc3n2)cc1`: the corrected activity, negative = more killing was -1.65% and the z-score is -0.492.
The matching figures for `COC(=O)c1cc2nc(-c3ccccc3)cc(C)n2n1`: -2.69% and -1.39.
The matching figures for `Cc1ccc(-n2cnc3cc(C(=O)NC4CCCC4)ccc32)cc1Cl`: -3.42% and -0.921.
Take `COc1c(Cl)cc(Cl)cc1C(=O)n1nc(C)cc1C`: the corrected activity, negative = more killing was -2.7% and the z-score was -1.06.
On to `Cc1ccc(OCCCN2CCNCC2)c([N+](=O)[O-])c1`, for which the corrected activity, negative = more killing was -1.55% and the z-score was -0.864.
On the same counts, the results for `COC(=O)c1ccc(C=NN2CCN(c3ccccn3)CC2)cc1` are -4.57% and -2.
On the same counts, the results for `O=c1c2cc(N3CCCCC3)ccc2[nH]c(=S)n1Cc1ccccc1` are -6.78% and -1.8.
In the case of `CC(=O)c1c(C(C)=O)c(C)n(-c2ccc(Cl)c(N)c2)c1C`, the corrected activity, negative = more killing is -6.08% and the z-score is -2.26.
Turning to `O=C(Nc1nc2ccccc2s1)C(=O)Nc1nc2ccccc2s1`, the corrected activity, negative = more killing was 0.998% and the z-score is 0.309.
Consider `CSc1nnc2c(n1)OC(c1ccc(C(=O)O)cc1)Nc1ccccc1-2` (configuration not stated), for which the corrected activity, negative = more killing was -1.74% and the z-score was -0.616.
With `O=C(Cn1cnc2ccccc2c1=O)NCCC(=O)NC1CCCCCC1`, the corrected activity, negative = more killing is -3.69% and the z-score is -1.17.
The matching figures for `COc1ccc2cc3cc(C(=O)N(C)c4cc(C)ccc4C)oc3nc2c1`: -6.86% and -1.68.
Take `CCSc1ccc(NC(=O)CC2c3ccccc3Oc3ccccc32)cc1`: the corrected activity, negative = more killing is -7.71% and the z-score is -2.39.

Source of the values: PubChem BioAssay AID1508625 (Wald Lab, School of Medicine, Case Western Reserve …, 2021).
